# KB-3-1 tox = KB-3-1 parental cell cytotoxicity; KB-3-1 viability, CellTiter-Glo ATP luminescence, 72 h; Potency, µM (top dose mostly 46.1 µM), usual class: cytotoxic; 400,000 tested, 1.4% active; AID 1347075; further: on the % scale 0 is the no-effect control and ±100 the full control effect; nearly all actives have a fitted effect of over 60% in size
#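 Multi-concentration cytotoxicity screen in KB-3-1 cells grown in DMEM lacking phenol red with 10% FBS. After 72 h at 37 °C with compound, ATP-dependent luminescence was recorded.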
# HT1080NT lethal = kills 2HG-producing HT-1080-NT fibrosarcoma cells; Potency, µM (highest dose often 46.1 µM), for inactives: at the highest dose activity, negative = less viability, actives largely listed as cytotoxic; 360,000 tested, 1.6% active; HT-1080-NT fibrosarcoma viability, CellTiter-Glo ATP luminescence, 48 h;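 further: NT is the 2HG producing partner of a matched IDH1 knockdown line; 0% = DMSO-treated cells and -100% = media-only wells without cells; nearly all actives have a fitted effect of over 55% in size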
#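 Viability of the 2HG-overproducing fibrosarcoma line after 48 hours of compound exposure at 37 degrees C was determined by luminescence with CellTiter-Glo, and concentration-effect curves were then fitted and categorized.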
# KB-V1 MDR tox = KB-V1 MDR subline cytotoxicity | 400,000 tested, 3.4% active | KB-V1 MDR cells viability, CellTiter-Glo, 72 h | Potency, µM (highest dose often 46.1 µM), actives largely listed as cytotoxic | AID 1347076; further: on the % scale 0 is the no-effect control and ±100 the full control effect; nearly all actives have a fitted effect of over 60% in size
#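 KB-V1 cells (P-gp-expressing MDR subline of KB-3-1) in phenol-red-free DMEM with 10% FBS were exposed to library compounds over a concentration series for 72 h at 37 degrees C. Viability read by CellTiter-Glo luminescence; concentration-effect curves fitted after normalization.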
# SW480 rerep = induces DNA re-replication in SW480 colon adenocarcinoma cells | SW480 DNA re-replication, Hoechst DNA content imaging, 48 h | Potency, µM (series often up to 46.1 µM), inactives show at the top dose re-replication activation, hits mostly activators | 340,000 tested, 1.8% active | AID 624297; further: % of control where 0% means no effect; nearly all actives have a fitted effect of over 55% in size
#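 Treated cells incubate 48 hr (37 C, 5% CO2), are stained 40 min with Hoechst, and nuclear fluorescence is enumerated; a rise in nuclei with high DNA signal marks re-replication.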
# HT1080 IDH1KD tx = kills HT-1080 cells with IDH1 knockdown. HT-1080 IDH1 knockdown viability, ATP luminescence, 48 h. Potency, µM (titrated, usually from 46.1 µM), for inactives: top-dose activity, negative = toxicity, usual class: cytotoxic. AID 686971. 360,000 tested, 2% active;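 further: 0% = DMSO wells and -100% = cell-free medium wells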
#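 % activity derives from luminescence (CellTiter-Glo), normalised to DMSO and no-cell wells. HT-1080-IDH1KD cells, 750/well, had 48 h compound exposure at 37 °C.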
# MCF10A rerep = inducers of DNA re-replication in MCF 10A breast cells | MCF 10A DNA re-replication, Hoechst nuclear intensity, 48 h | Potency, µM (series often up to 46.1 µM), inactives show top-dose activity, positive = re-replication, actives largely listed as activators | 350,000 tested, 2.9% active; further: % of control where 0% means no effect; nearly all actives have a fitted effect of over 50% in size
# An asterisk follows results filed as active; i = inactive; ? = inconclusive; . = no result shown; [ ] = another dose, or the depositor's remark. This is a sample that favours compounds with a hit; in the whole collection about 8% have one here. The call rests on the fitted dose curve; in most records, active means well fitted curve in the direction sought with a large enough effect; inconclusive means small, poorly fitted or top-dose-only effect, or another doubt; inactive means no such curve, though single readings can be large; an effect the other way counts as inactive or inconclusive. Potency means the concentration at half of the fitted maximal effect.
SMILES,KB-3-1 tox,HT1080NT lethal,KB-V1 MDR tox,SW480 rerep,HT1080 IDH1KD tx,MCF10A rerep
NS(=O)(=O)c1ccc(CCN2C(=O)/C(=C\c3ccc(Cl)cc3)SC2=S)cc1,?,2%,18µM*,?,5%,10µM*
Cc1c(Nc2nc(-c3ccc(Cl)cc3)cs2)c(=O)n(-c2ccccc2)n1C,?,-7%,7.3µM*,2%,-17%,6%
CC(=O)c1cccc(NC(=O)CSc2nc(=O)n(Cc3ccco3)c3c2CCC3)c1,i,.,i,.,.,.
CCCCCNc1nc2c(-c3ccccc3)nnn2c2ccccc12,i,.,i,.,.,.
Fc1ccccc1-c1nnc2n1N=C(c1ccc(OC(F)F)c(OCC3CC3)c1)CS2,i,.,i,-5%,.,-18%
N#CCCN(C(=O)COC(=O)c1cccc(S(=O)(=O)N2CCCC2)c1)c1ccc(F)cc1,i,6%,i,-1%,10%,2%
Cc1cc(C)cc(N2CC(c3nnc(NC(=O)c4ccco4)s3)CC2=O)c1 (stereo not drawn),i,.,i,.,.,.
COc1cccc(C(=O)N2C(C(C)C)COc3cc(Br)ccc3S2(=O)=O)c1 (stereo not drawn),i,?,i,.,?,.
CCOc1ccc(-c2cc(C(=O)N3CCN(S(=O)(=O)c4cc(Cl)ccc4OC)CC3)[nH]n2)cc1,i,.,?,.,.,.
COc1ccccc1Nc1ncnc2c1cnn2-c1cccc(C)c1,i,0%,i,6%,-9%,?
CC(=O)Nc1ccc(S(=O)(=O)N2CCC(n3c(C(F)(F)F)nc4cccnc43)CC2)cc1,i,.,i,.,.,.
O=S(=O)(c1ccccc1)N1CCN(C(=S)NCc2ccccc2)CC1,i,2%,?,1%,-8%,11%
CCc1cccc2c(C(=O)COC(=O)c3ccccc3)c[nH]c12,i,0%,?,-5%,-1%,0%
CCc1ccc(/C=C/C(=O)c2c(C)cc(C)[nH]c2=O)cc1,23µM*,15µM*,?,?,23µM*,18µM*
CCOc1ccc(Nc2c3ccccc3nc3ccccc23)cc1,5.2µM*,16µM*,?,4.6µM*,12µM*,3.3µM*
CCCCc1cc(=O)oc2c(CN3CCCC3)c(O)ccc12,i,0%,i,-6%,-4%,-4%
O=c1c2ccccc2nnn1CSc1ccc2c(c1)OCCO2,i,-2%,23µM*,-4%,-10%,11%
Cn1cnc([N+](=O)[O-])c1Sc1ncnc2nc[nH]c12,1.8µM*,4.1µM*,?,6%,4.1µM*,?
CCOC(=O)c1c(-c2ccc(OC)cc2)csc1NC(=O)CNCc1ccco1,i,4%,10µM*,-2%,5%,?
Cc1ccc(C2N3CC4(C)CN2CC(c2ccccc2)(C3)C4=O)cc1 (stereo not drawn),i,.,i,.,.,.
O=c1cc(-c2cccc(F)c2)[nH]c2ccccc12,0.37µM*,1.8µM*,?,1.3µM*,1.5µM*,1.3µM*
COc1cccc(C(C(=O)NC2CCCC2)N(Cc2ccco2)C(=O)c2ccco2)c1OC (stereo not drawn),i,?,2.9µM*,10%,-17%,1%
COc1ccc(-c2nc3c4ccccc4n(CC(=O)N4CCN(c5ccccc5F)CC4)c(=O)n3n2)cc1,i,.,i,.,.,.
Cc1ccc(C(=O)N/N=C(/CC(=O)c2cccs2)C(F)(F)F)cc1,?,26µM*,?,-3%,?,18µM*
COc1cc(C(=O)N2CCc3ccccc32)cc(OC)c1OC,i,-14%,i,23%,-6%,20%
SMILES,KB-3-1 tox,HT1080NT lethal,KB-V1 MDR tox,SW480 rerep,HT1080 IDH1KD tx,MCF10A rerep
COc1ccc(/C=C2\N=C(c3ccccc3Cl)NC2=O)cc1,?,-23%,?,10µM*,15µM*,13µM*
CC(C)Cn1c(N)c(C(=O)COC(=O)c2cc(-c3ccco3)nc3ccccc23)c(=O)n(C)c1=O,i,-1%,i,7%[9.22 µM],-6%,14%
Cc1ccc(NC(=O)c2cc(NC(=O)c3ccco3)ccc2N2CCCCC2)cc1,i,-28%,i,-44%,?,28%
Nc1nc(N)c2cc(Sc3cccc(C(F)(F)F)c3)ccc2n1,?,5.8µM*,?,.,5.8µM*,.
CCc1ccc(C(=O)c2cn(CC(=O)Nc3ccc4c(c3)OCCO4)c3ccc(CC)cc3c2=O)cc1,i,.,i,.,.,.
CC(=O)Nc1ccc(NC(=O)CSc2nc3c([nH]c4ccccc43)c(=O)n2-c2ccccc2F)cc1,?,-29%,i,-10%,?,2%
Cc1cc(/C=C2\SC(=Nc3ccc(F)cc3)NC2=O)c(C)n1-c1ccc(S(N)(=O)=O)cc1,6.5µM*,6.5µM*,i,8.2µM*,5.2µM*,1.6µM*
CC(C)CCCCCCCCCCCCC(=O)NCC(=O)NC1C(O)C(O)C(Nc2ncnc3nc[nH]c23)OC1C(O)CO (stereo not drawn),0.18µM*,?,0.16µM*,?,0.16µM*,0%
CCOc1ccc(-c2nn(-c3ccccc3)cc2C2NC(=O)NC(C)=C2C(=O)OC(C)C)cc1C (stereo not drawn),i,.,i,.,.,.
O=C(COc1ncnc2ccccc12)Nc1ccc(Cl)c(S(=O)(=O)N2CCOCC2)c1,i,2%,i,2%,4%,-3%
CCOC(=O)N1CCN(C(=O)c2ccc3c(c2)N(Cc2ccccc2F)C(=O)c2ccccc2S3(=O)=O)CC1,i,.,i,.,.,.
COc1cc(C#Cc2c(C=O)n(C)c3ccccc23)cc(OC)c1,?,0%,i,8.2µM*,13%,5.8µM*
COc1ccc(N2CCN(C(=O)c3sc4nc5n(c(=O)c4c3C)CCC5)CC2)cc1,i,.,i,.,.,.
CN1CCN(C(=O)CCCN2C(=O)/C(=C/c3cccc(Br)c3)SC2=S)CC1,?,?,?,?,18µM*,23µM*
Cc1ccc(O)c(-c2cc(-c3ccccc3F)[nH]n2)c1,?,23µM*,i,12%,21µM*,?
Cc1sc2ncnc(NCCN3CCOCC3)c2c1C,i,-18%,16µM*,1%,-23%,22%
COc1ccc(-c2nn(-c3cccc(F)c3)c3c2cnc2cc(OC)c(OC)cc23)cc1,i,.,i,.,.,.
CN(C)CCOC1c2ccccc2C=Cc2ccccc21,i,-18%,i,3%,-18%,2%
CSc1ccc(Cl)c(C(=O)Nc2ccc(C)cn2)c1,?,?,?,26µM*,?,?
CCOc1ccc(NC(=O)c2cc(=O)c3cc(CC)ccc3o2)cc1,i,.,i,.,.,.
CSC1SCC2C(=O)N(C)C(C(C)C)C(=O)OCC(NC(=O)c3cnc4ccccc4n3)C(=O)NC(C)C(=O)N(C)C1C(=O)N(C)C(C(C)C)C(=O)OCC(NC(=O)c1cnc3ccccc3n1)C(=O)NC(C)C(=O)N2C (stereo not drawn),i,-32%,1.6µM*,-1%,0.0012µM*,4%
COc1ccccc1CNC(=O)Nc1nc(C(N)CCc2ccccc2)cs1 (stereo not drawn),?,?,i,.,18µM*,.
